The whole screen tested about 320,000 compounds, of which about 2,100 (0.66%) were called active. Not shown: some 53% with an inconclusive outcome. The call rests on the fitted dose curve; in most records, active means well fitted inhibition curve with a large enough effect in the signal ratio, with a control signal flat (not every such curve was filed as active); inconclusive means small, poorly fitted or top-dose-only effect, or effect the other way, or a change in a side signal; inactive means flat fitted curve, though single readings scatter; the % refers to the signal ratio. What follows is part of a selection rich in actives, with near analogues and random picks from the rest.
Assay: qHTS Assay for Lipid Storage Modulators in Drosophila S3 Cells;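 on cell number change: cells counted by Cell Tracker Red CMTPX staining in the red channel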; on lipid storage change, negative = inhibition: on the % scale 0 is the no-effect control and ±100 the full control effect
Conditions: BODIPY lipid droplet fluorescence, 18-24 h, cells fed with added oleic acid; cell number change: measured here: cell count max response; series mostly up to 46.1 µM; lipid storage change, negative = inhibition: at the top concentration
Procedure, shortened: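 Laser-scanning cytometry quantifies lipid droplet accumulation (500–530 nm total intensity; droplet/cell object ratio) in oleic acid-fed (400 uM added) Drosophila S3 cells treated with a concentration series. 20 uM Triacsin C defined 100% inhibition.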
Potency means the concentration at half of the fitted maximal effect.

Row | Structure (SMILES) | lipid storage change, negative = inhibition | cell number change | Potency | outcome
1 | Cc1cc(=O)n(C)c(=O)n1CCCCOc1cccc([N+](=O)[O-])c1 |  | 11.9% |  | inactive
2 | COCCn1c(SCC(=O)Nc2ccc3c(c2)OCCO3)nnc1C(C)C | 14% (inactive) | 15.8% |  | 
3 | Cc1cc(OCC(=O)NNC(=S)NCC2CCCO2)cc(C)c1Cl (centres undefined) |  | -9.63% |  | inactive
4 | CC(=O)NC12CC3CC(C1)CC(C(=O)Nc1nc4c(C)cccc4s1)(C3)C2 |  | -14.2% | 5.8 µM (active) | 
5 | Cc1ccc(S(=O)(=O)N2CCCCCC2)cc1[N+](=O)[O-] | -26% (inactive) | -8.44% |  | 
6 | CCCN(CC1CC1)C(=O)COC(=O)c1oc2c(F)cccc2c1C |  | 1.1% | 1.64 µM (active) | 
7 | C=C(c1ccccc1)c1ccc(N(C)C)cc1 |  | 1.48% |  | inactive
8 | O=[N+]([O-])c1cccc(S(=O)(=O)N/N=C/c2ccc(O)cc2)c1 | -15% (inactive) |  |  | 
9 | CSc1ccc(CN(C)C(=O)CSCC(=O)Nc2cc(C)on2)cc1 | -15.8% (inactive) | 13.3% |  | 
10 | O=C(Cc1ccccc1)Nc1nnc(-c2cccc([N+](=O)[O-])c2)s1 | 2.31% (inactive) | -4.06% |  | 
11 | CN(C)CCNc1oc(-c2cccc(Cl)c2)nc1C#N | 6.31% (inactive) |  |  | 
12 | COc1ccc(CN2CCN(C)CC2)cc1OCc1ccccc1 |  | -3.92% | 18.4 µM (active) | 
13 | Cc1cc2oc(=O)cc(CNc3ccccc3F)c2cc1O | 5.68% (inactive) | -14.4% |  | 
14 | CS(=O)(=O)c1ccccc1C(=O)N(CCc1ccccc1)Cc1ccccc1 | -1.63% (inactive) | -4.69% |  | 
15 | CCCCCn1c(=O)[nH]c2cc(C(=O)N3CCN(C(=O)OCC)CC3)ccc2c1=O |  |  | 3.66 µM (active) | 
16 | Cc1cc(C)nc(NC(=O)c2c(Cl)cccc2Cl)n1 | -9.48% (inactive) | 0.843% |  | 
17 | COCc1cc(CN2CCN(Cc3ccsc3)C(CCO)C2)ccc1OC (centres undefined) | -2.77% (inactive) | 9.7% |  | 
18 | O=C(c1ccccc1)N1CCN(C2CCCCC2)CC1 | 2.03% (inactive) | 7.93% |  | 
19 | N#C/C(=C\c1ccc(O)cc1)C(=O)NCc1ccccc1 | 12.1% (inactive) |  |  | 
20 | O=S(=O)(c1ccccc1)N1CCN(S(=O)(=O)c2ccc(F)cc2)CC1 | 28.1% (inactive) | -2.92% |  | 

Row | Structure (SMILES) | lipid storage change, negative = inhibition | cell number change | Potency | outcome
21 | Cc1cccc(C)c1NC(=S)NN1CCN(C)CC1 |  | -31.3% | 23.1 µM (active) | 
22 | O=C(NC(Nc1nc2ccc([N+](=O)[O-])cc2s1)(C(F)(F)F)C(F)(F)F)c1ccccc1Cl |  | -26.5% | 5.8 µM (active) | 
23 | Cc1ccccc1-n1ncc2c1CC(C)(C)CC2NC(=O)CCC(F)(F)F (centres undefined) | 3.89% (inactive) | 7.77% |  | 
24 | O=C(Nc1nc(-c2ccc(Cl)cc2)cs1)C1=COCCO1 |  | -17.4% | 9.2 µM (active) | 
25 | CN1CCN(c2ccccc2NC(=O)c2ccc(-c3ccccc3[N+](=O)[O-])o2)CC1 |  | -10.4% | 6.51 µM (active) | 
26 | COc1ccc(C2=NCCn3nc4cc(OC)ccc4c32)cc1 | 3.18% (inactive) | -20.7% |  | 
27 | COc1ccc(C(=O)Nc2ccc(S(=O)(=O)N3CCCC3)cc2)c(OC)c1 |  | 7.48% |  | inactive
28 | C/C(CS(=O)(=O)c1ccccc1)=N\O | -23.4% (inactive) | -17.1% |  | 
29 | Cc1csc(NC(=O)c2cccc(Cn3nc(C)c(Br)c3C)c2)n1 | 12.7% (inactive) | -7.75% |  | 
30 | CCC(=O)Nc1ccc(-c2nnc(SCC(=O)Nc3nccs3)n2C)cc1 | 8.69% (inactive) | 0.852% |  | 
31 | COc1ccc(N(C(=O)Cn2nnc(-c3ccc(F)cc3)n2)C(C)C(=O)NC2CCCC2)cc1 (centres undefined) |  | 10.5% | 1.3 µM (active) | 
32 | Oc1cccc(N2Cc3ccccc3C2)c1 | -2.83% (inactive) | -1.3% |  | 
33 | COc1ccc(CCNC(=O)/C=C/c2ccc(OC)c(S(=O)(=O)N3CCOCC3)c2)cc1 | -3.03% (inactive) | 7.46% |  | 
34 | O=S(=O)(c1cccs1)N1CCN(S(=O)(=O)c2cccs2)CC1 | 0.709% (inactive) | 5.37% |  | 
35 | Cc1cccn2c(=O)c(/C=C(\C#N)S(=O)(=O)c3ccccc3)c(Oc3ccc(Cl)cc3)nc12 | 2.66% (inactive) | -10.2% |  | 
36 | COc1ccc(-n2c(=O)c(CCC(=O)NCCc3ccccc3F)nc3ccccc32)cc1 |  | 2.07% | 18.4 µM (active) | 
37 | COC(=O)c1ccc(COc2ccc(C=O)cc2)o1 |  | -4.2% |  | inactive
38 | COc1ccc(/C=C(\C#N)C(=O)NCc2ccccc2)cc1 | 3.79% (inactive) | -4.49% |  | 
39 | O=C(N=C1SC2CS(=O)(=O)CC2N1CCc1ccccc1)C1CCCCC1 (centres undefined) |  |  |  | inactive
40 | CC1(C)CC2CC(C)(CN2C(=O)Cc2ccccc2)C1 (centres undefined) |  | -11.2% |  | inactive

Row | Structure (SMILES) | lipid storage change, negative = inhibition | cell number change | Potency | outcome
41 | COc1ccc(Cl)cc1NC(=O)CN(C)CC(=O)Nc1ccccc1-c1ccccc1 | 1.41% (inactive) | 22.9% |  | 
42 | COCCSc1nnc(NC(=O)C(C)(C)C)s1 |  | -0.0656% |  | inactive
43 | COc1ccc(N2CCN(C(=S)Nc3ccc(C)cc3)CC2)cc1 | 6.03% (inactive) | 11.6% |  | 
44 | Cc1cccn2c(=O)c3cc(C(=O)NCCc4ccccc4)sc3nc12 |  | -15.4% |  | inactive
45 | CC(=O)c1cccc(NC(=O)N2CCN(S(C)(=O)=O)CC2)c1 |  |  | 11.6 µM (active) | 
46 | Cc1ccc(CNC(=O)c2ccc(N3CCC4(CC3)CC(c3cccc(Br)c3)=NO4)c(NC(=O)c3ccco3)c2)cc1 | -0.741% (inactive) | -15.2% |  | 
47 | CCc1ccc(/C=N\n2cnnc2)cc1 | -2.9% (inactive) | 2.5% |  | 
48 | Cc1ccsc1CNC12CC3CC(CC(C3)C1)C2 | 9.59% (inactive) | 10.4% |  | 
49 | CC(=O)N1CCCc2cc(S(=O)(=O)NC(C(=O)NC3CCCCC3)C(C)C)ccc21 (centres undefined) | -0.23% (inactive) | 13.4% |  | 
50 | COC(=O)c1c(NC(=O)c2ccc(N(C)S(=O)(=O)c3ccc(C)cc3)cc2)sc2c1CCCC2 | 8.28% (inactive) | -4.01% |  | 
51 | O=C(NC(Cc1ccccc1)C(=O)O)c1ccco1 (centres undefined) | 16% (inactive) | 6.62% |  | 
52 | O=C(C1=C(O)C(=O)N(Cc2ccco2)C1c1cccc(Cl)c1)c1ccco1 (centres undefined) |  | 15% |  | inactive
53 | Cc1ccc(OCc2cc(C(=O)N(C)Cc3cnn(-c4ccccc4C)c3)no2)cn1 |  | -11.8% | 23.1 µM (active) | 
54 | CC(=O)Nc1cccc(C(=O)NCCc2ccco2)c1 | 20.2% (inactive) | 7.92% |  | 
55 | COc1ccc(C(=O)/C=C/Nc2ccc(S(=O)(=O)Nc3nc(C)cc(C)n3)cc2)c(OC)c1 | 0.417% (inactive) | 26.5% |  | 
56 | CCOC(=O)[C@@H]1[C@H]2COc3ccccc3[C@@H]2N2C(=O)N(c3ccc(F)cc3)C(=O)[C@@]12C |  | -1.5% |  | inactive
57 | Cc1nc(C)c(C(=O)Nc2ccccc2)s1 | 2.24% (inactive) | 13.8% |  | 
58 | C=CCn1c(C)cc(C(=O)COC(=O)c2ccc(N)c([N+](=O)[O-])c2)c1C | 13.4% (inactive) | 5.39% |  | 
59 | CC(C)(C)C(=O)NCCN1CCN(C(=O)C(C)(C)C)CC1 | 5.31% (inactive) | 3.18% |  | 
60 | CCC(=O)Nc1ccc(S(=O)(=O)c2ccc(NC(=O)CC)cc2)cc1 |  | 0.0647% | 10.3 µM (active) | 
